From ChEMBL document CHEMBL4513216, “Probing the Open Global Health Chemical Diversity Library for Multistage-Active Starting Points for Next-Generation Antimalarials” (ACS Infect Dis, 2020)
About 8,600 (12%) of roughly 69,000 compounds showed an effect of 50% or more. This is one part of a sample in which strong results are shown more often than they occur.

System: Plasmodium berghei
Test: Screen against P. berghei liver stage (PbLuc), transformed with Luciferase, at 10uM
Format: functional, HepG2
Details: tested at 10 uM

Point of comparison: `O=C(C(CNCc1ccccn1)c1ccccc1)N1CCOCC1` (stereo not given), INHIBITION -5.32%. Against it:
- CC(=O)N1CCC[C@H]1C(=O)NCCCN(C(C)C)S(C)(=O)=O — higher, 25.4%
- CCNC(c1ccc(Br)cc1)c1cccnc1 (stereo not given) — higher, 3.15%
- CC(C)(C)c1nnc2n1C(C(=O)N1CCCC1)CC2 (stereo not given) — higher, 21.7%
- CCC1CN(C(=O)c2cccc(OCc3cscn3)c2)CCO1 (stereo not given) — higher, 32.025%
- Cc1cnn(CC2CCCN2Cc2nccn2CC(F)(F)F)c1 (stereo not given) — lower, -10.1%
- CC(C1CCN(Cc2ccc(N(C)C)nc2)CC1)N1CCOCC1 (stereo not given) — higher, 36.2%
- CC(C1CCN(Cc2ccc(OC(F)F)cc2)CC1)N1CCOCC1 (stereo not given) — higher, 33.7%
- CC(C1CCN(Cc2c(Cl)ccc(O)c2Cl)CC1)N1CCN(C)CC1 (stereo not given) — higher, 21.145%
- CC(C1CCN(Cc2c(Cl)cncc2Cl)CC1)N1CCN(C)CC1 (stereo not given) — higher, 51.3%
- CN1CCN(C[C@@H]2CN(Cc3c(Cl)cncc3Cl)C[C@@H]2CO)CC1 — lower, -56.2%
- CC(C1CCN(Cc2c(Cl)cncc2Cl)CC1)N1CCOCC1 (stereo not given) — higher, 52.5%
- c1cnc(NC2COC3(CCN(Cc4nccs4)CC3)C2)cn1 (stereo not given) — higher, 42.7%
- CCN(CC)c1ncc(CNC2CCc3ncnn3C2)s1 (stereo not given) — lower, -17.9%
- CC(C)(C)S(=O)(=O)CCNC(=O)c1ccc2cc[nH]c2c1 — lower, -19.7%
- COCCN1C[C@@H]2CN(Cc3ccc(C)s3)CCC[C@]2(C(=O)O)C1 — higher, 24.9%
- COCCn1cc2c(n1)C(CNCc1ccco1)OCC2 (stereo not given) — lower, -11.5%
- COc1c(CNC2(c3noc(C)n3)CCC2)c(C)nn1C — lower, -81.2%
- COCCCNC(=O)Nc1cccc(Cl)c1-n1cccn1 — lower, -31.5%
- COCCN(Cc1ccccn1)C(=O)CC1OCCc2ccsc21 (stereo not given) — higher, 58.2%
- COCCN(Cc1ccccn1)C(=O)CC1OCCc2sccc21 (stereo not given) — higher, 35%
- COCCN(Cc1ccccn1)C(=O)CC1OCCc2ccccc21 (stereo not given) — higher, 10.9%
- COCc1nc(Cn2c(C)cc(C(F)(F)F)cc2=O)no1 — higher, 32.1%
- Cc1ccc(C)c(NC(=O)c2cc(S(=O)(=O)N3CCSCC3)c[nH]2)c1 — higher, 32%
- CN(C)S(=O)(=O)N1C[C@H]2CCC[C@@]2(COCc2ccccn2)C1 — higher, 31.9%
- CN(C)S(=O)(=O)N1C[C@H]2CCC[C@@]2(COCC2CCOCC2)C1 — higher, 40.8%
- Cc1cccc(COC[C@@]23CCC[C@@H]2CN(S(=O)(=O)N(C)C)C3)n1 — higher, 52.6%
- CN(C)S(=O)(=O)N1C[C@H]2CCC[C@@]2(COCc2cccnc2)C1 — lower, -136%
- CN(C)S(=O)(=O)N1C[C@H]2CCC[C@@]2(COCC2CC2)C1 — higher, 63%
- CS(=O)(=O)N1C[C@H]2CCC[C@@]2(COCC2CCOCC2)C1 — higher, 5.36%
- COc1cccc2ccc(N3CCC(O)(c4ccc(C)cn4)CC3)nc12 — lower, -44.2%
- Cn1cc2ncn([C@H]3CCN(Cc4ccccc4)C3)c(=O)c2n1 — lower, -25.1%
- CC(C)(C)c1n[nH]c(C2CN(C(=O)CCCn3cccn3)CCO2)n1 (stereo not given) — higher, 17%
- c1cncc(CN2CCc3ncnc(C4CCOC4)c3CC2)c1 (stereo not given) — higher, 30.7%
- CSc1nsc(NC(=O)N2CCc3ccccc3C2)n1 — higher, 16.5%
- CCNC(=O)NCc1nn(CCN2CCCC2)c(=O)c2ccccc12 — higher, 47.7%
- CC(C)CNC(=O)CC1(Cn2cnnn2)CCCCC1 — higher, 67.3%
- CC(C)NC(=O)CC1(Cn2cnnn2)CCCCC1 — higher, 35.8%
- CC(C)OCCCNC(=O)CC1(Cn2cnnn2)CCCCC1 — lower, -22.2%
- Cc1ccc(N2CCCN(C(=O)CCc3nccs3)CC2)nn1 — higher, 3.73%
- Cc1nc(N)cc(C2(C)CCCNC2)n1 (stereo not given) — higher, 32.8%
- CC1CN(C(=O)CN(Cc2ccccc2)C2CC2)CCO1 (stereo not given) — higher, 15.6%
- COC(=O)C(NC(=O)C1CCCC1)c1cc(F)ccc1F (stereo not given) — higher, 29.4%
- Cc1ccnc(NC(=O)c2ccc(Cl)o2)c1 — higher, 32.4%
- CC(C)c1n[nH]c(C(=O)Nc2ccncc2)c1Br — higher, 77.6%
- Cc1nc2c(c(C)c1CC(=O)Nc1ccnn1C(C)C)c(=O)[nH]n2C — higher, -1.33%
- CC(C)c1n[nH]c(C(=O)Nc2ccnn2C(C)C)c1Br — higher, 88.5%
- CC(C)Nc1nc(C(=O)Nc2ccccn2)cs1 — lower, -42.1%
- CC(C(=O)Nc1ccnn1C(C)C)N1CCN(Cc2ccccc2)CC1 (stereo not given) — lower, -8.07%
- Cc1ccnc(NC(=O)c2ccc(Br)o2)c1 — lower, -51.5%
- COc1ncccc1NC(=O)c1[nH]nc(C(C)C)c1Br — lower, -41.6%
- COc1ccncc1NC(=O)c1[nH]nc(C(C)C)c1Br — higher, 31.1%
- Cc1ccnc(NC(=O)c2[nH]nc(C(C)C)c2Br)c1 — higher, 65%
- CC(C)c1n[nH]c(C(=O)Nc2ccccn2)c1Br — higher, 67.4%
- CC(C)c1n[nH]c(C(=O)NC(C)c2ccncc2)c1Br (stereo not given) — lower, -9.76%
